The structures appear in SMILES notation. Several values for one entry are separate records, joined by “and”; a condition that tells them apart may be missing. Identical values can stand only once. Records with an inconclusive call do not appear. A structure can be active in one record and inactive in another. Activity calls are given as the source filed them. Unless noted, calls follow the shape of the dose curve; as a rule, active = well fitted curve in the direction sought with a large enough effect in the repeat runs; inconclusive = weak or mixed curves; inactive = no such curve, though single readings can be large; an effect the other way counts as inactive or inconclusive.

Experiment [1] in a line: qHTS assay to identify small molecule antagonists of the glucocorticoid receptor (GR) signaling pathway - cell viability counter screen (AID 720693). Also: nearly all actives have a fitted effect of over 55% in size.
Experiment [2] is described as follows: qHTS assay for identifying genotoxic compounds that show differential cytotoxicity against isogenic chicken DT40 cell lines with known DNA damage response pathways - wild type cell line (AID 743012). Also: nearly all actives have a fitted effect of over 60% in size. Also: potency is read from the fitted curve at half-maximal effect. In outline:
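Quantitative HTS on parental DT40 cells: 40 h compound treatment at 37 C/5% CO2, with viability then determined by CellTiter-Glo luminescence. Values serve as the DNA repair-proficient reference for differential cytotoxicity.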
For orientation: In qHTS, concentration-response curves come from the screen itself.

Experiment [3] is described as follows: qHTS assay for identifying genotoxic compounds that show differential cytotoxicity against isogenic chicken DT40 cell lines with known DNA damage response pathways - Rad54/Ku70 mutant cell line (AID 743015). Also: nearly all actives have a fitted effect of over 60% in size. Also: potency is read from the fitted curve at half-maximal effect.
Experiment [4] can be described thus: qHTS assay to identify small molecule antagonists of the androgen receptor (AR) signaling pathway - cell viability counter screen (AID 743033; also: nearly all actives have a fitted effect of over 45% in size; also: potency is read from the fitted curve at half-maximal effect).
Experiment [5] is described as follows: qHTS assay to identify small molecule antagonists of the androgen receptor (AR) signaling pathway using the MDA cell line - cell viability counter screen (AID 743041; also: nearly all actives have a fitted effect of over 45% in size; also: potency is read from the fitted curve at half-maximal effect). In outline: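 Viability counter screen run alongside the AR antagonist reporter: cells seeded 5 h before compound, R1881 added, 16 h incubation at 37C without CO2, fluorescent CellTiter-Fluor signal quantified.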

The nature of experiment [6]: qHTS assay to identify small molecule antagonists of the thyroid receptor (TR) signaling pathway - cell viability counter screen (AID 743064). Also: nearly all actives have a fitted effect of over 50% in size. Also: potency is read from the fitted curve at half-maximal effect. Put shortly: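 Compounds were tested on GH3.TRE-Luc cells in the presence of T3 at 1 nM final. Following 23.5 h at 37 °C, cell viability was quantified by CellTiter-Fluor.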
Experiment [7] concerns the target Estrogen receptor (Homo sapiens) (UniProt P03372). Nature of the experiment: qHTS assay to identify small molecule antagonists of the estrogen receptor alpha (ER-alpha) signaling pathway (AID 743069; active = well fitted curve in the direction sought with a large enough effect in the signal ratio in the repeat runs, not every such curve was filed as active; the % refers to the signal ratio). Put shortly: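 Estradiol-stimulated ER-alpha-UAS-bla HEK293 cells, 18 hr compound exposure at 37C. LiveBLAzer B/G substrate, 2 hr RT, fluorescence read.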
Experiment [8] in a line: qHTS assay to identify small molecule antagonists of the estrogen receptor alpha (ER-alpha) signaling pathway - cell viability counter screen (AID 743074; calls by dose curve;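 also: HEK293 cells carrying ER-alpha-UAS-bla reporter stimulated with 17beta-estradiol; nearly all actives have a fitted effect of over 45% in size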; also: potency is read from the fitted curve at half-maximal effect).
The target of experiment [9] is Estrogen receptor (Homo sapiens) (UniProt P03372). Briefly: qHTS assay to identify small molecule agonists of the estrogen receptor alpha (ER-alpha) signaling pathway (AID 743075; calls by dose curve;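 also: HEK293 GripTite cells with ER-alpha and UAS-driven beta-lactamase reporter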).
For experiment [10] the target is unchanged. Briefly: qHTS assay to identify small molecule agonists of the estrogen receptor alpha (ER-alpha) signaling pathway using the BG1 cell line (AID 743079). Also: nearly all actives have a fitted effect of over 20% in size.
A short description of experiment [11]: qHTS assay to identify small molecule antagonists of the estrogen receptor alpha (ER-alpha) signaling pathway using the BG1 cell line (AID 743080; calls by dose curve;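 also: BG1 cells stimulated with 17beta-estradiol alongside compound; nearly all actives have a fitted effect of over 25% in size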; also: potency is read from the fitted curve at half-maximal effect). Particulars: BG1Luc4E2 ERE-luciferase antagonist mode, luminescence; activity change, negative = inhibition: at 70.3 µM (top of the series). Put shortly:
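Luciferase inhibition measured with ONE-Glo after 30 min at RT in BG1Luc4E2 cells given test compounds and 17beta-estradiol for 21.5 h at 37 C; CellTiter-Fluor viability read in the same wells beforehand.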

A short description of experiment [12]: qHTS assay to identify small molecule antagonists of the estrogen receptor alpha (ER-alpha) signaling pathway using the BG1 cell line - cell viability counter screen (AID 743081).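 Also: compound given together with 17beta-estradiol as the ER stimulus; nearly all actives have a fitted effect of over 45% in size.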 Also: potency is read from the fitted curve at half-maximal effect.
Experiment [13] addresses Aromatase (Homo sapiens) (UniProt P11511). Nature of the experiment: qHTS assay to identify aromatase inhibitors (AID 743083). Also: nearly all actives have a fitted effect of over 55% in size. Also: potency is read from the fitted curve at half-maximal effect.
Experiment [14] can be described thus: qHTS assay for identifying genotoxic compounds that show differential cytotoxicity against isogenic chicken DT40 cell lines with known DNA damage response pathways - Rev3 mutant cell line (AID 743014). Also: nearly all actives have a fitted effect of over 55% in size. Also: potency is read from the fitted curve at half-maximal effect.
For experiment [15], the system named is thyroid hormone receptor (rat, GH3 cells). Nature of the experiment: qHTS assay to identify small molecule agonists of the thyroid receptor (TR) signaling pathway (AID 743066; calls by dose curve; also: potency is read from the fitted curve at half-maximal effect).
Experiment [16] has as its target Androgen receptor (Homo sapiens) (UniProt P10275). Briefly: qHTS assay to identify small molecule antagonists of the androgen receptor (AR) signaling pathway (AID 743035; active = well fitted inhibition curve with a large enough effect in the signal ratio in the repeat runs, not every such curve was filed as active; the % refers to the signal ratio). Put shortly:
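Cell line: GeneBLAzer AR-UAS-bla GripTite (HEK293). Stimulus: R1881 added after compound. Exposure: 16 h, 37C, 5% CO2. Readout: LiveBLAzer B/G FRET fluorescence after 2 h at room temperature.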

Experiment [17] has the same target. Nature of the experiment: qHTS assay to identify small molecule agonists of the androgen receptor (AR) signaling pathway (AID 743036; active = well fitted activation curve with a large enough effect in the signal ratio in the repeat runs, with a control signal flat, not every such curve was filed as active; the % refers to the signal ratio). Put shortly: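 Beta-lactamase under UAS control, stably integrated in HEK293 GripTite cells, reports receptor activation. After 16 h compound treatment, cells received FRET substrate for 2 h at room temperature before fluorescence reading.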

The target is the same in experiment [18]. Nature of the experiment: qHTS assay to identify small molecule agonists of the androgen receptor (AR) signaling pathway using the MDA cell line (AID 743040; also: nearly all actives have a fitted effect of over 20% in size). In outline: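 Luminescence from ONE-Glo, read after 30 min at room temperature, reflects MMTV-driven luciferase in MDA-kb2 cells (AR- and GR-responsive). Treatment lasted 16 h at 37C, 0% CO2.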
Experiment [19] can be described thus: qHTS assay to identify small molecule antagonists of the thyroid receptor (TR) signaling pathway (AID 743065). Also: nearly all actives have a fitted effect of over 55% in size. Also: potency is read from the fitted curve at half-maximal effect. Put shortly:
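GH3.TRE-Luc rat pituitary cells carrying two TR response elements driving luciferase were plated for 4 h, given compound plus 1 nM T3 (final), and incubated 23.5 h at 37 C. ONE-Glo luminescence measured reporter inhibition; CellTiter-Fluor fluorescence tracked cytotoxicity.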
% is scaled to controls: 0 for no effect and ±100 for the full control effect.

Chain of Androgen receptor (Homo sapiens) (P10275 whole entry, looked up): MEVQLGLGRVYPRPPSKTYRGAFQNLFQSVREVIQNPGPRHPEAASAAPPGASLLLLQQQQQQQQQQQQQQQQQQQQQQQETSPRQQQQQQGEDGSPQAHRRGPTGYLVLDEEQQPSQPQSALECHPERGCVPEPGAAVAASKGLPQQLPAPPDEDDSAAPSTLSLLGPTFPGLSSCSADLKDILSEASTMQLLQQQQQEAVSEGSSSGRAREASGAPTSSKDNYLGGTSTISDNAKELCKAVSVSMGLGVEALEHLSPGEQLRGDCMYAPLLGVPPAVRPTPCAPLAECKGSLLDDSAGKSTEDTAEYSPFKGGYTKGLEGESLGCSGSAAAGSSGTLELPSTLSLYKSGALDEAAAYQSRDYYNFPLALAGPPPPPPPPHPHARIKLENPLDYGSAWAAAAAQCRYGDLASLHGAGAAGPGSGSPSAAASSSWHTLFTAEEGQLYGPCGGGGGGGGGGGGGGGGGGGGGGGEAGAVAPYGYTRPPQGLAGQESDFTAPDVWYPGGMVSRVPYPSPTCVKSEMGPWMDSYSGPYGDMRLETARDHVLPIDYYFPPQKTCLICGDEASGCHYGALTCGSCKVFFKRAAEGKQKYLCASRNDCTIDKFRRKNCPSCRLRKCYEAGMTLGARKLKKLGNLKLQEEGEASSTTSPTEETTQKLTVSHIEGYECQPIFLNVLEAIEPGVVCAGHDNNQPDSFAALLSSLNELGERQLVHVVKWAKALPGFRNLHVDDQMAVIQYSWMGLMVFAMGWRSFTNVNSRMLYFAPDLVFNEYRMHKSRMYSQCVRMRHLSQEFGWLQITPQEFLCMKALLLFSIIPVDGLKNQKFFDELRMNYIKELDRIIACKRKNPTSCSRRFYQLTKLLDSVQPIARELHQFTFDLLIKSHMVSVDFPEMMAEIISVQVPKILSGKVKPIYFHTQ
Chain of Aromatase (Homo sapiens) (P11511 whole entry, looked up): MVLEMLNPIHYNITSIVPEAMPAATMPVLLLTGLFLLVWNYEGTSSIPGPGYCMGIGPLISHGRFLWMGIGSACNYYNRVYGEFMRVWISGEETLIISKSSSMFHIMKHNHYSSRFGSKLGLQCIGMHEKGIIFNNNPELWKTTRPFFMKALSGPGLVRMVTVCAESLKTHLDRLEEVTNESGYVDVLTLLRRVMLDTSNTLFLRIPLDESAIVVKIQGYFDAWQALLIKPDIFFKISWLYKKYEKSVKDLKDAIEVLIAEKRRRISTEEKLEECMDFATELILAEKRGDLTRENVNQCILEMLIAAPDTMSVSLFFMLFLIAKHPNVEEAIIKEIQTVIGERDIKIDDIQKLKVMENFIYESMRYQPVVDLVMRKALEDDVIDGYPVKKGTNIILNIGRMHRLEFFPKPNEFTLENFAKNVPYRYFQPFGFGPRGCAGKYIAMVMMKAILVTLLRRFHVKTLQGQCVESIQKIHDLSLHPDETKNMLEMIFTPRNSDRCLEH
Chain of Estrogen receptor (Homo sapiens) (P03372 whole entry, looked up): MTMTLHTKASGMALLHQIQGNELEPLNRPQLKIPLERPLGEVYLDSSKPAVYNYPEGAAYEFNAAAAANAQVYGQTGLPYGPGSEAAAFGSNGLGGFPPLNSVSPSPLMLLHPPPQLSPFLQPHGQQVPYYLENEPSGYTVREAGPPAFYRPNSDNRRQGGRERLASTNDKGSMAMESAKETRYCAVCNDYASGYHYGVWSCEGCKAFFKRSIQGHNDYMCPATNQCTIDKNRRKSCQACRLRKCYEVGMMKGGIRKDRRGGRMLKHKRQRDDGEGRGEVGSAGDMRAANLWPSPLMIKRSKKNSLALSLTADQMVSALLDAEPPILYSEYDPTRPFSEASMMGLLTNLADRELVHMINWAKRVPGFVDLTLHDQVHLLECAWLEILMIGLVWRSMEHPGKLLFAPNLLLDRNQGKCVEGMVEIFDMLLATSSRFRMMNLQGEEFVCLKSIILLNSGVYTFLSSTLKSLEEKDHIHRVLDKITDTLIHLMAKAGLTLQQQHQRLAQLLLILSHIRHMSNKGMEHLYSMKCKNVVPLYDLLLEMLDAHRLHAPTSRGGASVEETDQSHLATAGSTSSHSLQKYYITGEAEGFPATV

In the case of `O=CC(=O)c1ccccc1`, the Potency entry in experiment [1], in experiment [2], in [3], in experiment [4], in experiment [5] and in [6] was “inactive” in each case. Also, the Potency entry in [7], in [8], in experiment [9], in experiment [10], in [11] and in experiment [12] was “inactive” throughout. Also, the Potency result in experiment [13] was “inactive”.

For the compound `COc1ccc(CN(CCN(C)C)c2ccccn2)cc1`, the Potency result in experiment [1], in [2], in [14], in experiment [3], in experiment [4] and in experiment [5] was “inactive” in each case. Further, the Potency result in experiment [15], in experiment [8] and in experiment [12] was “inactive” throughout.

With `CN(C)CCOC(c1ccccc1)c1ccccc1`, the Potency result in experiment [1], in [4], in experiment [16], in experiment [5], in experiment [15] and in experiment [7] was “inactive” in each case. The Potency entry in [9], in [10], in experiment [11] and in [12] was “inactive” throughout. Moreover, the outcome in experiment [17] and in experiment [18] was inactive. Moreover, the Potency in experiment [6] was 26.6 µM (active) and 19.4 µM (active); in experiment [19] it was 26.6 µM (active) and 48.6 µM (active); in experiment [8], “inactive and 9.52 µM (active)”.

Turning to `COc1ccc2cc(S(=O)(=O)N[C@H](CC(=O)N[C@H](Cc3ccc(CN4[C@H](C)CCC[C@@H]4C)cc3)C(=O)N(C)C(C)C)c3ccc4c(c3)OCO4)ccc2c1`, the Potency in experiment [2] is 7.28 µM (active); in [14], 9.17 µM (active); in experiment [3], 5.16 µM (active); in experiment [4] it was 20.7 µM (active); in [6], 2.58 µM (active); in [19], 3.65 µM (active). The Potency in [8] was 52 µM (active); in [12] it was 9.17 µM (active); in experiment [13], 46 µM (active). Further, in experiment [7], the Potency entry is “inactive”.

For the compound `O=C1OC2(c3ccccc31)c1cc(Br)c(O)c(Br)c1Oc1c2cc(Br)c(O)c1Br`, the Potency entry in [1], in experiment [2], in experiment [3], in experiment [4], in experiment [19] and in experiment [15] was “inactive” each time. The Potency entry in experiment [8], in [9], in experiment [10], in experiment [11] and in [13] was “inactive” in each case. Also, the Potency in [5] is 11.9 µM (active) and 7.81 µM (active) and 17.7 µM (active); in experiment [6], 6.68 µM (active) and 5.53 µM (active) and 7.91 µM (active); in [12], 11.9 µM (active) and 3.91 µM (active) and 8.88 µM (active).

On to `Oc1ccccc1`, for which the Potency entry in experiment [1], in [2], in experiment [14], in experiment [3], in experiment [4] and in experiment [5] was “inactive” throughout. Besides, the Potency entry in experiment [6], in [8], in experiment [12] and in [13] was “inactive” throughout.

Consider `O=c1[nH]cnc2c1ncn2[C@H]1CC[C@@H](CO)O1`, for which the Potency entry in [1], in experiment [2], in [4], in experiment [5], in experiment [6] and in experiment [19] was “inactive” in each case. The Potency entry in experiment [7], in experiment [8], in experiment [9], in experiment [10], in experiment [11] and in [12] was “inactive” throughout. Further, in experiment [13], the Potency result was “inactive”. The Potency entry in experiment [3] is “inactive and 61.1 µM (active)”; in experiment [15], “inactive and 1.31 µM (active)”.

For the compound `CN(C)CCOC(C)(c1ccccc1)c1ccccn1` (stereo not drawn), the Potency result in experiment [1], in [2], in experiment [14], in experiment [3], in [4] and in experiment [5] was “inactive” each time. Also, the Potency entry in experiment [8], in experiment [12] and in experiment [13] was “inactive” in each case.

In the case of `Cn1c(=O)c2c(ncn2C)n(C)c1=O`, the Potency result in [1], in experiment [2], in experiment [4], in [6], in [8] and in [12] was “inactive” throughout. In experiment [13], the Potency entry was “inactive”. Besides, the Potency entry in experiment [14] is “inactive and 49.2 µM (active)”; in experiment [3], “inactive and 49.2 µM (active)”.

`Nc1ccc(O)c([N+](=O)[O-])c1`: the Potency in experiment [3] is 65.6 µM (active); in [6], 45.7 µM (active); in [12], 34 µM (active). Further, the Potency entry in experiment [4], in [19], in experiment [15], in experiment [9], in experiment [10] and in experiment [11] was “inactive” in each case. In addition, in experiment [13], the Potency result is “inactive”.

Take `C1=CC2C3C=CC(C3)C2C1` (stereo not drawn): the Potency entry in experiment [1], in experiment [4], in [5], in experiment [19], in experiment [15] and in [12] was “inactive” in each case. Besides, the Potency in experiment [14] is 47.7 µM (active).

With `O=C(O)CC(O)C(=O)O` (stereo not drawn), the Potency result in [1], in [2], in experiment [14], in [3], in experiment [4] and in experiment [5] was “inactive” in each case. For the same compound, the Potency result in experiment [6], in experiment [8], in experiment [12] and in experiment [13] was “inactive” throughout.

Consider `O=C1NS(=O)(=O)c2ccccc21`, for which the Potency entry in experiment [1], in [2], in experiment [14], in experiment [3], in experiment [4] and in [5] was “inactive” throughout. Also, the Potency entry in [6], in experiment [8], in [12] and in experiment [13] was “inactive” each time.

For the compound `Nc1ccc([N+](=O)[O-])cc1O`, the Potency result in experiment [1], in experiment [4], in experiment [15], in experiment [7], in experiment [9] and in experiment [10] was “inactive” throughout. Moreover, the Potency entry in experiment [11] and in [13] was “inactive” in each case. In addition, the Potency in [14] was 47.2 µM (active); in [3] it was 55.5 µM (active); in experiment [5] it was 54.5 µM (active); in experiment [6], 36.4 µM (active); in [19], 48.6 µM (active).

Take `CN[C@H]1CC[C@@H](c2ccc(Cl)c(Cl)c2)c2ccccc21`: the Potency result in [1], in [9] and in experiment [12] was “inactive” in each case. In addition, the Potency in [2] is 5.96 µM (active); in experiment [14], 8.41 µM (active); in experiment [3], 7.5 µM (active); in [4], 23.9 µM (active); in [6], 9.44 µM (active); in experiment [19], 6.68 µM (active).

As for `CCc1nc(N)nc(N)c1-c1ccc(Cl)cc1`, the Potency entry in experiment [1], in [5], in experiment [15], in [7], in [9] and in [12] was “inactive” each time. Besides, the Potency was 596 nM (active) and 139 nM (active) and 273 nM (active) in [2]; 668 nM (active) and 196 nM (active) and 109 nM (active) in experiment [14]; 1.5 µM (active) and 392 nM (active) and 217 nM (active) in [3]; 62.1 µM (active) in experiment [6]; 10.6 µM (active) and 6.21 µM (active) and 9.69 µM (active) in experiment [19]; 7.02 µM (active) in experiment [8]. The Potency is 23.7 µM (active) in experiment [11]; “inactive and 55.3 µM (active)” in experiment [13].

`CC(C)NCC(O)c1ccc(O)c(O)c1` (stereo not drawn): the Potency entry in [1], in experiment [4], in experiment [5], in experiment [6], in [19] and in experiment [15] was “inactive” in each case. Also, the Potency entry in experiment [8], in [12] and in experiment [13] was “inactive” each time. The Potency result in experiment [2] was “inactive and 61.1 µM (active)”; in experiment [14] it was 61.1 µM (active).

`CC/C(=C(\c1ccccc1)c1ccc(OCCN(C)C)cc1)c1ccccc1`: the Potency in experiment [4] is 13.9 µM (active) and 15.5 µM (active) and 11.1 µM (active); in experiment [19], 8.63 µM (active) [middle of 5 runs]; in experiment [8], 48.9 µM (active) and 49.4 µM (active) and 49 µM (active). The Potency result in [15] and in experiment [12] was “inactive” throughout.

These data come from PubChem BioAssay (Tox21).
